# High-throughput results as filed in PubChem BioAssay.
# KCNH2 3.1 block: qHTS for Inhibitors of KCHN2 3.1: Mutant qHTS; 340,000 tested, 0.95% active; U2OS KCNH2 3.1, thallium flux FluxOr; stronger effect = lower value; Potassium voltage-gated channel subfamily H member 2, brain isoform KCNH2 3.1 (human); activity change, % (tested at about 1.8 µM);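 active means maximum activity change below -70%; inconclusive means maximum activity change from -70% to -50%; inactive means maximum activity change above -50%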;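 further: thallium influx rate constant from kinetic fluorescence after stimulation buffer; on the % scale 0 is the no-effect control and ±100 the full control effect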
#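 Thallium flux via FluxOr fluorescence (Red40 quencher, 45 min loading) in U2OS cells virally expressing the KCNH2 3.1 isoform (1.77 x 10^8 /mL virus, overnight at 37 C). Rate constants from 2-min kinetic reads post-stimulation, normalised to positive and negative controls.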
# MCF10A rerep: A quantitative high throughput screen for small molecules that induce DNA re-replication in MCF 10a normal breast cells; MCF 10A DNA re-replication, Hoechst nuclear intensity, 48 h; Potency, µM (doses to about 46.1 µM), without a hit: at the top dose activity, positive = re-replication, usual class: activators; 350,000 tested, 2.9% active; AID 624296, 2012; further: potency means the concentration at half of the fitted maximal effect; % of control where 0% means no effect; nearly all actives have a fitted effect of over 50% in size
# SW480 rereplic: A quantitative high throughput screen for small molecules that induce DNA re-replication in SW480 colon adenocarcinoma cells; Potency, µM (series often up to 46.1 µM), for the others: top-dose re-replication activation, actives largely listed as activators; 340,000 tested, 1.8% active; SW480 DNA re-replication, Hoechst DNA content imaging, 48 h; further: potency means the concentration at half of the fitted maximal effect; % of control where 0% means no effect; nearly all actives have a fitted effect of over 55% in size
#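 DNA re-replication was detected as more nuclei of elevated Hoechst intensity after 48 hr exposure to compound (23 nL pinned per well of 250 cells).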
# KB-V1 MDR tox: qHTS assay for MDR1-selective chemotherapeutics: Primary screen using the drug-selected MDR subline cells KB-V1; 400,000 tested, 3.4% active; KB-V1 MDR cells viability, CellTiter-Glo, 72 h; Potency, µM (highest dose often 46.1 µM), hits mostly cytotoxic; further: potency means the concentration at half of the fitted maximal effect; on the % scale 0 is the no-effect control and ±100 the full control effect; nearly all actives have a fitted effect of over 60% in size
#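 Potencies derive from concentration-effect curves fitted to normalized luminescence (CellTiter-Glo) of KB-V1 cells treated for 72 h at 37 degrees C in phenol-red-free DMEM containing 10% FBS.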
# KCNH2 WT inh: qHTS for Inhibitors of KCHN2 3.1: Wildtype qHTS; Voltage-gated inwardly rectifying potassium channel KCNH2 (Homo sapiens), Q12809; U2OS, BacMam KCNH2, thallium flux FluxOr; stronger effect = lower value; activity change, % at 1.84 µM; 340,000 tested, 0.37% active; AID 720551, 2013;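 active means maximum activity change below -70%; inconclusive means maximum activity change between -70% and -50%; inactive means maximum activity change above -50%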; further: on the % scale 0 is the no-effect control and ±100 the full control effect
# Target sequence (Q12809 whole entry, looked up): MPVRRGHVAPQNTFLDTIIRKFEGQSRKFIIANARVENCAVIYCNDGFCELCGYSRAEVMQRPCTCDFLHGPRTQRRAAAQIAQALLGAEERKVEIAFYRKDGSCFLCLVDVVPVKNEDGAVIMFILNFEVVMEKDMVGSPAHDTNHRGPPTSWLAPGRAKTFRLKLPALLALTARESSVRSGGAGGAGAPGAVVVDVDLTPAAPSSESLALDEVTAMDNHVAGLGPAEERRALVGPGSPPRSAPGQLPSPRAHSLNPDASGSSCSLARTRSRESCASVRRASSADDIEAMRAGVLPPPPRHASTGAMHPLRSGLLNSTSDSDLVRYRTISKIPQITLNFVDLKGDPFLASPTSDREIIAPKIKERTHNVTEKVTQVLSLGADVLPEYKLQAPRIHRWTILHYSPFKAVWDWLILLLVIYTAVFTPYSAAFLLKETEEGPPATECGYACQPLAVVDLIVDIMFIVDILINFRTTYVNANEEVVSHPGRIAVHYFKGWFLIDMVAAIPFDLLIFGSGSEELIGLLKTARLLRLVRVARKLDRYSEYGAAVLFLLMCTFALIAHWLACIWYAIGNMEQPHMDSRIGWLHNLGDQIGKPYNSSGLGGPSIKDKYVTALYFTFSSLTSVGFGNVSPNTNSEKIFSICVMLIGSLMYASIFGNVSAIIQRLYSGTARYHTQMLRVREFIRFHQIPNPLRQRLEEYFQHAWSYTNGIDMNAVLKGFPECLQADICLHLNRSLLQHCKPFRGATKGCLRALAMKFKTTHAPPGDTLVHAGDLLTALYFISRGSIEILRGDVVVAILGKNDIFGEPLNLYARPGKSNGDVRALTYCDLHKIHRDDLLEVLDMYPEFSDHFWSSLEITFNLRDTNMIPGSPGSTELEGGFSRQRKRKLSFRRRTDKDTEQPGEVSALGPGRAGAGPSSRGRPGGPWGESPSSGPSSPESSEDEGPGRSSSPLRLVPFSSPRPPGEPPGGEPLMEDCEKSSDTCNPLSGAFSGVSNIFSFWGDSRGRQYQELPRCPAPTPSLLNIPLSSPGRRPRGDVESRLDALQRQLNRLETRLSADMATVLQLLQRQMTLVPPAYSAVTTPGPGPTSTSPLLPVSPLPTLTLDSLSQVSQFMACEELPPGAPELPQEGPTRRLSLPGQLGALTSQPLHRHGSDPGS
#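 U2OS cells transduced with wild-type KCNH2 virus are loaded with FluxOr dye for 45 min, and thallium flux is measured in kinetic reads before and after stimulation buffer. Rate constants are normalized to DMSO controls.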
# KB-3-1 tox: qHTS assay for MDR1-selective chemotherapeutics: Primary screen using the parental adenocarcinoma cell KB-3-1; AID 1347075, 2019; KB-3-1 viability, CellTiter-Glo ATP luminescence, 72 h; Potency, µM (top dose mostly 46.1 µM), usual class: cytotoxic; 400,000 tested, 1.4% active; further: potency means the concentration at half of the fitted maximal effect; on the % scale 0 is the no-effect control and ±100 the full control effect; nearly all actives have a fitted effect of over 60% in size
#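 Cytotoxicity measured as CellTiter-Glo luminescence after 72 h at 37 C. Compound titrations were pinned onto drug-naive KB-3-1 parental adenocarcinoma cells grown in DMEM with 10% FBS, and normalized data fitted to concentration-response curves.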
# Starred values were filed as active, the others as inactive; i = inactive; ? = inconclusive; . = no result shown; ! = a repeat was not active; [ ] = dose if it differs, or a comment. The list is not random: actives were taken first. Their share in the collection is about 7.6%. Unless noted, the call rests on the fitted dose curve; in most records, active means well fitted curve in the direction sought with a large enough effect; inconclusive means small, poorly fitted or top-dose-only effect, or another doubt; inactive means no such curve, though single readings can be large; an effect the other way counts as inactive or inconclusive.
SMILES,KCNH2 3.1 block,MCF10A rerep,SW480 rereplic,KB-V1 MDR tox,KCNH2 WT inh,KB-3-1 tox
O=C(Nc1ccc2c(c1)CCCN2C(=O)c1cccs1)c1c(F)cccc1Cl,-26.9,?,23.9%,i,2.0,?
CCCCSc1nc2sc3c(c2c(=O)n1-c1ccccc1)CCN(C)C3,19.4,?,23.5%,i,4.6,i
O=C(Nc1ccc(F)cc1)C(c1ccncc1)N1CCN(CC(=O)N2CCCC2)CC1 (stereo not given),.,.,.,i,.,i
Cc1c2ccccc2nc2ccccc12,4.2,-2.3%,-4.9%,i,-5.6,i
Nc1ccc(C(=O)N2N=C(c3ccccc3)CC2(O)C(F)(F)F)cc1 (stereo not given),23.3,-3.1%,-4.0%,i,-2.8,i
CCN(CC)Cc1ccc(NC(=O)c2sc3cc(Cl)ccc3c2Cl)cc1,-95.0*,?,?,?,5.6,?
Cc1nnnn1/C(=C\c1ccccc1)C(=O)OCC(=O)NC(C)(C)C,8.3,?,?,i,3.3,i
COc1ccc(OC)c(CCNc2ncnc3onc(C)c23)c1,.,.,.,i,.,?
COc1ccc(OC)c(NC(=O)Cn2ccc3ccccc3c2=O)c1,.,.,.,i,.,?
COC(=O)c1ccc(OCC2c3cc(OC)c(OC)cc3CCN2C(=O)c2ccc(F)cc2)cc1 (stereo not given),.,.,.,?,.,i
CC1=CC(=O)C=C(C)C1=NOC(=O)/C=C\c1ccccc1,10.0,?,5.8µM*,i,-2.9,i
COc1ccc(CN2C(=O)C(CC(=O)NCCCN(C)C)CC(C(=O)N(C(C)C)C(C)C)=C2C)cc1 (stereo not given),34.0,.,.,i,-10.1,i
CC(C)N(C(=O)[C@H]1C[C@H](CC(=O)NCCCN(C)C)C(=O)N2CCc3c([nH]c4ccc(Cl)cc34)[C@]12C)C(C)C,-0.4,?,18.4µM*,i,2.4,i
Cn1cc(C(C[N+](=O)[O-])c2ccccc2)c2ccccc21 (stereo not given),6.8,13µM*,10.3µM*,?,8.2,?
Cc1cccc(Cn2c(=O)n(CC3CCC(C(=O)N4CCOCC4)CC3)c(=O)c3sccc32)c1 (stereo not given),.,.,.,i,.,i
CCCOc1ccc(C2C(=O)N(C3CCCCCC3)CC(=O)N2Cc2ccco2)cc1OC (stereo not given),2.4,9.4%,8.1%,1.3µM*,2.4,i
COc1cccc(N2CCN(C(=O)c3ccc(CS(=O)c4ccc(C)cc4)o3)CC2)c1 (stereo not given),-21.5,?,?,?,8.3,0.366µM*
O=[N+]([O-])c1cc(S(=O)(=O)NCCN2CCOCC2)ccc1Sc1nnnn1-c1ccccc1,1.7,?,14.6µM*,i,11.9,13µM*
Cc1ccc(CN2CCC(c3cc(-c4cccs4)n[nH]3)CC2)cc1,-113.2*,?,10.4%,?,-71.5*,i
COc1ccc(NC(=O)NCc2cccn2Cc2ccc(F)cc2)cc1OC,.,.,.,i,.,i
O=c1c(Cl)c(Cl)cnn1Cc1ccccc1Cl,4.7,5.8µM*,?,i,0.4,?
CN(C)C(=O)/C(C#N)=C\c1cc(Br)c(Sc2ccc(Cl)cc2)o1,-7.3,4.4%,1.6%,16.4µM*,8.5,i
Cc1ccc(S(=O)(=O)/N=C2\C=C(Nc3cccc(C(=O)O)c3)C(=O)c3ccccc32)cc1,7.0,?,?,i,1.5,23.1µM*
COC(=O)c1c(NC(=O)Cc2ccccc2)sc2c1C(C(=O)OC)CC2 (stereo not given),4.8,19.3%,-11.0%,i,-3.5,i
O=C(NNC1=C(C(=O)C(F)(F)F)CCC1)c1ccc(Br)cc1,-7.7,?,9.2µM*,i,-17.0,i
SMILES,KCNH2 3.1 block,MCF10A rerep,SW480 rereplic,KB-V1 MDR tox,KCNH2 WT inh,KB-3-1 tox
CCCCN1C(=N)N([C@@H](C)CN2CCC[C@H]2CN2C(N)=NC[C@H]2C(C)C)C[C@H]1[C@H](C)CC,-13.0,?,0.3%,i,-4.2,i
COc1ccccc1OCC(=O)N/N=C/c1cccc2cccnc12,.,13.3%,?,i,-10.2,i
Cc1ccccc1OCC(=O)N1N=C(c2cccnc2)CC1(O)C(F)(F)F (stereo not given),0.4,-11.1%,-6.3%,20.6µM*,-3.9,i
COc1ccc(/C=C/c2c([N+](=O)[O-])c(=O)n(C)c(=O)n2C)cc1OC,-74.6*,-28.4%,-1.6%,i,12.4,i
O=C(C=Cc1ccco1)c1ccc2ccccc2c1,-34.9,?,-1.5%,i,-6.0,i
Cc1ccc(SCCNC(=O)c2ccc(C)c(S(=O)(=O)Nc3cccc(C)c3)c2)cc1,-36.1,12.9%,1.3%,?,3.8,i
COc1ccc(C2CC(c3ccccc3)=NN2c2ccc(C(N)=O)cc2)cc1 (stereo not given),30.0,?,20.6µM*,i,13.7,i
N#Cc1ccc(C(=O)N2CCN(c3ncccn3)CC2)cc1,7.7,-17.5%,-6.5%,i,3.7,i
COc1ccc2nc3c(cc2c1)c(NC(=O)CC(C)C)nn3CC(C)C,9.3,7.31µM*,8.2µM*,i,-5.5,i
O=C(N/N=C1/SCC(=O)N1Cc1ccco1)c1ccccc1F,9.4,-40.7%,-6.9%,i,1.2,i
CCCCNC(=O)C1C2C=CC3(CN(Cc4ccc(C)cc4)C(=O)C13)O2 (stereo not given),-11.0,0.0%,-17.6%,i,3.3,i
O=C(CCCn1c(=S)[nH]c2cc3c(cc2c1=O)OCO3)N1CCc2ccccc2C1,-2.7,-182.0%[0.0737 µM],0.3%,i,-1.4,i
COc1ccc(CCN2C(=O)NC(NC(=O)CCc3ccccc3)(C(F)(F)F)C2=O)cc1OC (stereo not given),-11.4,-0.5%,1.8%,20.6µM*,-11.7,i
Cc1nc2cc(OCc3cc(C(=O)NC(C)c4cnn(C)c4)no3)ccc2s1 (stereo not given),.,-9.0%,-11.9%,10.3µM*,1.0,i
Cc1ncsc1C(=O)N1CCCC(C(=O)c2ccc3ccccc3c2)C1 (stereo not given),.,-5.3%,?,?,-5.7,i
O=C(NCc1cccc(C(F)(F)F)c1)C1CC2Cn3c(nc4ccccc43)C2N1Cc1ccccc1 (stereo not given),-48.2,7.1%,-4.0%,i,-2.8,i
COc1ccc(N(Cc2ccccc2)C(=O)c2ccccc2[N+](=O)[O-])cc1,6.4,3.9%,8.9%,14.6µM*,-1.4,?
COc1cc(C(=O)Nc2ccccc2N2CCOCC2)ccc1OCc1c(C)noc1C,4.1,1.4%,-3.3%,4.61µM*,5.5,i
